Measured values reported in PubChem BioAssay (NCATS).
Results filed as inconclusive are left out. Calls of active or inactive are those of the source. The call rests on the fitted dose curve; in most records, active means well fitted inhibition curve with a large enough effect; inconclusive means small, poorly fitted or top-dose-only effect; inactive means flat fitted curve, though single readings scatter.

Columns and labels:
[1] = test system: CRL-7250; assay: Cytotoxic Profiling of Annotated Libraries Using Quantitative High-Throughput Screening (AID 1296008); details: Five cell lines viability, CellTiter-Glo ATP luminescence, 48-72 h; max response: hits give low values; further: potency means the concentration at half of the fitted maximal effect; on max response: on the % scale 0 is the no-effect control and ±100 the full control effect
Procedure, shortened: (§1)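 Cytotoxicity was measured as CellTiter-Glo ATP luminescence, read after 10 min at room temperature. Compound treatment of the cells lasted 48 or 72 hr at 37 degrees Celsius in a qHTS format.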

[2] = test system: HaCat; assay: as above; details: Five cell lines viability, CellTiter-Glo ATP luminescence, 48-72 h; max response: hits give low values
Procedure, shortened: as §1

[3] = test system: KB-3-1; assay: as above; details: Five cell lines viability, CellTiter-Glo ATP luminescence, 48-72 h; max response: hits give low values
Procedure, shortened: as §1

[4] = test system: NIH3T3; assay: as above; details: Five cell lines viability, CellTiter-Glo ATP luminescence, 48-72 h; max response: hits give low values
Procedure, shortened: as §1

[5] = test system: MCC-13; assay: qHTS assay to identify novel small-molecules to repurpose for Merkel cell carcinoma treatment (AID 1296009); details: MCC and control cell lines, CellTiter-Glo viability, 72 h; series mostly up to 46 µM
Procedure, shortened: (§2)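 After compound transfer in DMSO, plates were kept 72 hr at 37 degree celsius. Luminescent ATP signal from CellTiter-Glo served as viability measure, normalized against DMSO and no-cell controls.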

[6] = test system: MCC-26; assay: as above; details: MCC and control cell lines, CellTiter-Glo viability, 72 h; series mostly up to 46 µM
Procedure, shortened: as §2

[7] = test system: MKL-1; assay: as above; details: MCC and control cell lines, CellTiter-Glo viability, 72 h; series mostly up to 46 µM
Procedure, shortened: as §2

[8] = test system: PAD; assay: qHTS profiling for inhibitors of Plasmodium falciparum proliferation (AID 504749); further: potency means the concentration at half of the fitted maximal effect; details: P. falciparum in erythrocytes, SYBR Green DNA, 72 h; series mostly up to 28.7 µM
Procedure, shortened: (§3)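 Three-day growth assay of blood-stage parasites in erythrocytes (0.3% parasitemia, 2.5% hematocrit) at 37 C, 5% CO2, quantified by SYBR Green DNA staining after overnight detergent lysis.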

[9] = test system: PC15; assay: as above; details: P. falciparum in erythrocytes, SYBR Green DNA, 72 h; series mostly up to 28.7 µM
Procedure, shortened: as §3

[10] = test system: PC26; assay: as above; details: P. falciparum in erythrocytes, SYBR Green DNA, 72 h; series mostly up to 28.7 µM
Procedure, shortened: as §3

[11] = test system: PC49; assay: as above; details: P. falciparum in erythrocytes, SYBR Green DNA, 72 h; series mostly up to 28.7 µM
Procedure, shortened: as §3

[12] = test system: SC27B; assay: as above; details: P. falciparum in erythrocytes, SYBR Green DNA, 72 h; series mostly up to 28.7 µM
Procedure, shortened: as §3

[13] = test system: TAB109; assay: as above; details: P. falciparum in erythrocytes, SYBR Green DNA, 72 h; series mostly up to 28.7 µM
Procedure, shortened: as §3

[14] = test system: TAB113; assay: as above; details: P. falciparum in erythrocytes, SYBR Green DNA, 72 h; series mostly up to 28.7 µM
Procedure, shortened: as §3

[15] = test system: TAB165; assay: as above; details: P. falciparum in erythrocytes, SYBR Green DNA, 72 h; series mostly up to 28.7 µM
Procedure, shortened: as §3

[16] = test system: W2; assay: as above; details: P. falciparum in erythrocytes, SYBR Green DNA, 72 h; series mostly up to 28.7 µM
Procedure, shortened: as §3

[17] = test system: HACAT; assay: qHTS assay to identify novel small-molecules to repurpose for Merkel cell carcinoma treatment (AID 1296009); details: MCC and control cell lines, CellTiter-Glo viability, 72 h; at 44.8 µM (top of the series) unless noted
Procedure, shortened: as §2

[18] = test system: HEK293T; assay: as above; details: MCC and control cell lines, CellTiter-Glo viability, 72 h; at 44.8 µM (top of the series)
Procedure, shortened: as §2

[19] = test system: CRL-7250; assay: as above; details: MCC and control cell lines, CellTiter-Glo viability, 72 h; at 44.8 µM (top of the series) unless noted
Procedure, shortened: as §2

[20] = test system: HEK293; assay: Cytotoxic Profiling of Annotated Libraries Using Quantitative High-Throughput Screening (AID 1296008); details: Five cell lines viability, CellTiter-Glo ATP luminescence, 48-72 h; max response: hits give low values; further: potency means the concentration at half of the fitted maximal effect; on max response: on the % scale 0 is the no-effect control and ±100 the full control effect
Procedure, shortened: as §1
Further: nearly all actives have a fitted effect of over 60% in size.

CCCN(CCC)CCc1c[nH]c2ccccc12
inactive: max response [1] -1.07% | max response [2] -5.54% | max response [3] -20.7% | max response [4] 3.34% | Potency [5] | Potency [6] | Potency [7]

O=C(CCCN1CCC(n2c(=O)[nH]c3ccccc32)CC1)c1ccc(F)cc1
inactive: max response [1] -0.196% | outcome [2] | max response [3] -5.74% | max response [4] 0.676% | outcome [17] | Potency [5] | Potency [6] | Potency [7]
active: Potency [8] 1120 nM | Potency [9] 1260 nM | Potency [10] 2560 nM | Potency [11] 2820 nM | Potency [12] 2000 nM | Potency [13] 1000 nM | Potency [14] 1260 nM | Potency [15] 1000 nM | Potency [16] 642 nM

COc1cc(C[C@@H](C)N)c(OC)cc1Br
inactive: max response [1] 2.12% | max response [2] -1.26% | max response [3] -0.0524% | max response [4] -1.11% | Potency [5] | Potency [6] | Potency [7]

O=C(N[C@@H]1N=C(c2ccccc2F)c2cccc3c2N(CC3)C1=O)c1cc2ccccc2[nH]1
inactive: max response [1] -34.1% | max response [2] -2.29% | max response [3] -13.9% | Potency [5] | Potency [6] | Potency [7]
active: Potency [4] 4320 nM

O=C(O)CCCCCCNC1c2ccccc2CCc2ccccc21
inactive: max response [1] -2% | max response [2] 0.465% | max response [3] 7.47% | max response [4] 1.62% | Potency [5] | Potency [6] | Potency [7]

COP(=S)(OC)Oc1ccc(Sc2ccc(OP(=S)(OC)OC)cc2)cc1
inactive: Potency [8] | Potency [9] | Potency [10] | Potency [11] | Potency [12] | Potency [13] | Potency [14] | Potency [15] | Potency [16] | max response [1] -0.305% | max response [2] -8.51% | max response [3] 1.06% | outcome [4] | Potency [5] | Potency [6] | Potency [7]

COc1ccc2[nH]cc(CCN(C(C)C)C(C)C)c2c1
inactive: max response [1] -1.26% | max response [2] 1.43% | max response [3] -17% | max response [4] 1.94% | Potency [5] | Potency [6] | Potency [7]

CCOP(=S)(OCC)O/N=C(\C#N)c1ccccc1
inactive: max response [1] -6.28% | outcome [2] | max response [3] -0.0569% | outcome [4] | outcome [17] | outcome [18] | Potency [5] | Potency [6] | Potency [7]

CN1CCc2cc(Cl)c(O)cc2[C@H]2c3ccccc3CC[C@@H]21
active: Potency [16] 4780 nM
inactive: Potency [8] | Potency [9] | Potency [11] | Potency [14] | max response [1] -3.76% | outcome [2] | max response [3] 18% | max response [4] -2.57% | outcome [17] | Potency [5] | Potency [6] | Potency [7]

CCCCC1C(=O)NC(=O)N(C2CCCCC2)C1=O (configuration not stated)
inactive: max response [1] -13.7% | outcome [2] | max response [3] 2.39% | max response [4] -9.24% | outcome [17] | Potency [5] | Potency [6] | Potency [7]

C=CCN1CC[C@]23CCCC[C@H]2[C@H]1Cc1ccc(O)cc13
inactive: max response [1] 1.58% | outcome [2] | max response [3] 20.9% | max response [4] -4.67% | outcome [17] | Potency [5] | Potency [6] | Potency [7]

CN(C)C(=O)Oc1cc(OC(=O)N(C)C)cc(C(O)CNC(C)(C)C)c1 (configuration not stated)
inactive: max response [1] -6.2% | outcome [2] | max response [3] -2.49% | max response [4] -1.01% | outcome [17] | Potency [5] | Potency [6] | Potency [7]

Nc1ccc(N)cc1
active: Potency [16] 3790 nM
inactive: Potency [11] | max response [1] -4.93% | outcome [2] | max response [3] -3.68% | max response [4] -12% | outcome [17] | Potency [5] | Potency [6] | Potency [7]

COc1cc(N)c(Cl)cc1C(=O)NC1CN2CCC1CC2 (configuration not stated)
inactive: max response [1] -0.63% | max response [2] -3.99% | max response [3] 8.72% | outcome [4] | Potency [5] | Potency [6] | Potency [7]

CCc1cc(OC)c(C[C@H](C)N)cc1OC
inactive: max response [1] -4.69% | max response [2] 0.504% | max response [3] -8.43% | max response [4] -16.2% | Potency [5] | Potency [6] | Potency [7]

ClC1=C(Cl)C2(Cl)C(CBr)CC1(Cl)C2(Cl)Cl (configuration not stated)
inactive: Potency [8] | Potency [9] | Potency [10] | Potency [11] | Potency [12] | Potency [13] | Potency [14] | Potency [15] | max response [1] -0.0053% | outcome [2] | max response [3] -4.74% | max response [4] -4.41% | outcome [17] | outcome [18] | Potency [5] | Potency [6] | Potency [7]

CC[C@H]1C[C@H]2[C@@H]3CCC4=CC(=O)CC[C@@H]4[C@H]3CC[C@]2(C)[C@H]1O
inactive: max response [1] -11.6% | max response [2] 2.56% | outcome [3] | max response [4] -0.575% | Potency [5] | Potency [6] | Potency [7]

CC(C)C(Br)C(=O)NC(N)=O (configuration not stated)
inactive: Potency [8] | Potency [9] | Potency [10] | Potency [11] | Potency [12] | Potency [13] | Potency [14] | Potency [15] | Potency [16] | outcome [1] | max response [2] -11.8% | max response [3] -15.8% | max response [4] -7.2% | outcome [19] | Potency [5] | Potency [6] | Potency [7]

CCN(CC)Cc1nccn1-c1ccc([N+](=O)[O-])cc1C(=O)c1ccccc1Cl
inactive: max response [1] -12.2% | outcome [2] | max response [3] -4.42% | max response [4] -7.47% | outcome [17] | Potency [5] | Potency [6] | Potency [7]

ClCCCN1CCN(c2cccc(Cl)c2)CC1
inactive: outcome [1] | outcome [2] | outcome [4] | outcome [19] | outcome [17] | outcome [18] | Potency [5] | Potency [6] | Potency [7]

CN1C2CCC(C)(C)C1CC(OC(=O)C(O)(c1cccs1)c1cccs1)C2 (configuration not stated)
inactive: max response [1] -6.95% | outcome [2] | max response [4] -4.3% | outcome [17] | Potency [5] | Potency [6] | Potency [7]

CC1=C2[C@H]3OC(=O)[C@@H](C)[C@@H]3CC[C@@]2(C)C=CC1=O
inactive: max response [20] -1.89% | outcome [2] | max response [3] 27.1% | max response [4] -1.04% | outcome [17] | Potency [5] | Potency [6] | Potency [7]

CC(CC(C#N)(c1ccccc1)c1ccccc1)N(C)C (configuration not stated)
inactive: max response [2] -5.96% | max response [3] -8.06% | max response [4] -12.2% | Potency [6] | Potency [7]
active: Potency [20] 24300 nM

CCC(=O)O[C@H]1CC[C@H]2[C@@H]3CCC4=CC(=O)CC[C@]4(C)[C@H]3CC[C@]12C
inactive: Potency [8] | Potency [9] | Potency [10] | Potency [11] | Potency [12] | Potency [13] | Potency [14] | Potency [15] | Potency [16] | outcome [2] | max response [3] -26.4% | max response [4] 0.89% | outcome [17] | Potency [5] | Potency [6] | Potency [7]

C[N+]1(CCC(C(N)=O)(c2ccccc2)c2ccccc2)CCCCC1
inactive: Potency [8] | Potency [9] | Potency [10] | Potency [11] | Potency [12] | Potency [13] | Potency [14] | Potency [15] | Potency [16] | max response [2] -10.3% | max response [3] 6.68% | outcome [4] | outcome [18] | Potency [5] | Potency [6] | Potency [7]

COc1ccc2c(C(=O)c3ccc(Cl)cc3)c(C)n(CC(=O)O)c2c1
inactive: max response [1] -9.6% | outcome [3] | max response [4] -34.1%

CCN(Cc1ccc(Cl)nc1)/C(=C/[N+](=O)[O-])NC
inactive: Potency [8] | Potency [9] | Potency [10] | Potency [11] | Potency [12] | Potency [13] | Potency [14] | Potency [15] | max response [1] -14.2% | outcome [2] | max response [4] 3.9% | outcome [17] | outcome [18] | Potency [5] | Potency [6] | Potency [7]

O=C(CBr)Nc1ccc(Cl)cc1C(=O)c1ccccc1F
inactive: outcome [1] | max response [2] 3.69% | outcome [4] | outcome [19] | Potency [5] | Potency [6] | Potency [7]

C1CN2CCC1CC2
inactive: max response [1] -5.27% | outcome [2] | outcome [4] | outcome [17] | Potency [5] | Potency [6] | Potency [7]
